# Source: PubChem BioAssay (several laboratories)
# A selection: hits, their analogues and other compounds. The true share with any hit is near 2.1%.
# CTSL1 counter-1 – blocks F. hepatica cathepsin L1 in PFM18AAP counter-screen; 300,000 compounds, 0.49% hits; recombinant F. hepatica cathepsin L1, Z-Leu-Arg-MCA fluorescence; inhibition, % at 5.96 µM;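 active = inhibition above the mean of all tested compounds plus 3 SD, set per screening campaign, cut at about 17% in these data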;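 note: 0% = plate median of test compound wells and 100% = 1 µM Z-Phe-Ala-diazomethylketone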
# PfM18AAP inh-1 – blocks P. falciparum M18 aspartyl aminopeptidase | 290,000 compounds, 1.2% hits | inhibition, % at 7.35 µM | AID 1822 | recombinant PfM18AAP, H-Glu-NHMec fluorogenic cleavage;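 active = inhibition above the campaign mean inhibition over all tested compounds plus 3 SD, cut at about 28% in these data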;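 note: 0% = plate median of test compound wells and 100% = 2 mM ZnCl2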
# Calb FLC – affects C. albicans growth with fluconazole | C. albicans CaCi-2 (fluconazole-resistant clinical isolate) + fluconazole, Alamar Blue growth, 48 h | growth inhibition, % (test concentration not listed) | 300,000 compounds, 0.57% hits;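 active = growth inhibition above about 58% in most replicates, limit read from the data, passing the limit was not always enough; inconclusive = exactly half the replicates above a set limit; inactive = most replicates below a set limit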;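 note: all wells also contain fluconazole at 8 µg/ml as a sub-toxic cotreatment; 0% = median of DMSO wells and 100% = median of geldanamycin control wells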
# Rin1 Abl inh – inhibitors of human Rin1-Abl protein interaction; 360,000 compounds, 0.4% hits; inhibition, % at 7.35 µM; TR-FRET Rin1/Abl binding, biochemical; AID 588664; P00519+Q13671; in the data active = inhibition above about 5%, passing the limit was not always enough
# PfM18AAP inh-2 – PfM18AAP inhibition, confirmation; shares compounds with PfM18AAP inh-1; recombinant PfM18AAP, H-Glu-NHMec fluorogenic cleavage; 2,400 compounds, 28% hits; inhibition, % at 7.35 µM;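 active = mean inhibition over replicate wells above the hit cutoff set for the earlier primary screen, cut at about 29% in these data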;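 note: 0% = median of test compound wells and 100% = 2 mM ZnCl2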
# CTSL1 counter-2 – counter-screen for PFM18AAP inhibitors: confirmation of human cathepsin L inhibitors | shares compounds with PfM18AAP inh-1 | purified cathepsin L1, Z-Leu-Arg-MCA fluorescence | inhibition, % at 5.96 µM | 2,400 tested, under 10 active | AID 2178;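 active = average inhibition across replicates above the hit cutoff set in the earlier primary screen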;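 note: 0% = median of test compound wells and 100% = Z-Phe-Ala-diazomethylketone 1 µM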
# Target sequence (P07711 whole entry, looked up): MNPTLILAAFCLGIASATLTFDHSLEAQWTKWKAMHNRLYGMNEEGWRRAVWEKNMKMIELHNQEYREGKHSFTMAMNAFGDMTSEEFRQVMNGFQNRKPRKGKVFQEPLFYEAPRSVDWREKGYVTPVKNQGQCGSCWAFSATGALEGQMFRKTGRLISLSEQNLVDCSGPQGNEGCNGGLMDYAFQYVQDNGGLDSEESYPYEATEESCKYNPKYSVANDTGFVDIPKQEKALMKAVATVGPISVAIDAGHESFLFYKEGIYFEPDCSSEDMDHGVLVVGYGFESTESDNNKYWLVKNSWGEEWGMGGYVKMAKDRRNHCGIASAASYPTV
# An asterisk follows results filed as active; ? = inconclusive; · = no result shown.
SMILES,CTSL1 counter-1,PfM18AAP inh-1,Calb FLC,Rin1 Abl inh,PfM18AAP inh-2,CTSL1 counter-2
O=C(CCc1nnc2ccc(NCc3ccco3)nn12)Nc1ccccn1,2.9,25.8,7.1,3.1,·,·
O=C(O)CCCCCCCCCCC1CCC(O)C1O (centres undefined),·,·,·,-0.1,·,·
O=C(CN(c1cccc(C(F)(F)F)c1)S(=O)(=O)c1ccc(Cl)c([N+](=O)[O-])c1)NCc1ccc(F)cc1,-1.7,0.4,-2.3,-2.7,·,·
O=C(O)Cc1c[nH]c2cccc(O)c12,-0.6,44.1*,6.6,6.0,0.1,-5.6
O=C(NCc1cccc2[nH]ccc12)C1CCC(=O)N(CCc2ccccc2)C1 (centres undefined),-0.1,-3.1,16.6,-0.1,·,·
O=C(c1cc(COc2ccc(F)c(F)c2)on1)N1CCN(C/C=C/c2ccccc2)CC1,·,3.5,-9.7,-4.5,·,·
O=C(OCC1CCCN2CCCCC12)c1ccc2c(c1)OCO2 (centres undefined),4.3,35.3*,4.1,0.3,10.3,-8.1
CCCCCCN1CC(C(=O)OCC)C(=O)C1=O (centres undefined),-0.7,1.9,-11.5,-1.9,·,·
Cc1ccc2nc3c(cc(C(=O)NCc4ccco4)c(=N)n3C3CCCC3)c(=O)n2c1,-1.6,37.9*,10.6,-7.5,-29.6,3.0
CCCCNC(=O)C1(C)CCN1C(=O)c1ccc(C)c(F)c1 (centres undefined),·,·,·,-2.8,·,·
COc1ccc(C)cc1Nc1n[n+](-c2ccccc2)c(-c2c(Cl)cccc2Cl)s1,-0.2,19.7,4.7,·,·,·
COc1cc(-c2nc3ccc(C)cn3c2Nc2ccc3c(c2)OCCO3)ccc1O,3.8,41.0*,44.8,0.8,40.5*,-2.2
COc1ccc(-n2nc3c(c2NC(=O)c2ccc4c(c2)OCO4)CS(=O)(=O)C3)cc1,1.3,25.2,10.1,1.9,·,·
CCOC(=O)c1c(CN(C)C)n(-c2ccc(C)cc2)c2cc(Br)c(O)cc12,-0.6,37.6*,29.1,0.9,-37.6,3.0
O=C(O)CCC(=O)Nc1sc2c(c1C(=O)NCc1ccccc1)CCCC2,-2.6,2.7,1.6,-0.1,·,·
O=C(Nn1cnnc1)c1cc(Cl)cc(Cl)c1,-0.2,47.0*,-1.3,-1.5,32.3*,-6.9
CC(C(=O)Nc1ccccc1F)N1C(=O)c2ccccc2C1=O (centres undefined),-2.3,-0.9,1.7,0.9,·,·
CCOC(=O)/C(=C/C=C1\Sc2ccccc2N1CC)C(C)=O,7.5,43.3*,-5.0,-22.4,-36.9,0.2
CCOc1ccc(NC(=O)NNC(=O)C(C)Oc2ccccc2OC)cc1 (centres undefined),-3.4,-4.2,-0.4,0.8,·,·
Cc1cccc(NC(=O)Cn2cc(C(=O)C3CC3)c3ccccc32)c1C,-0.7,-1.3,0.0,3.0,·,·
COc1ccc(NC(=O)NNC(=O)c2ccc3ccccc3c2O)c(OC)c1,2.7,35.6*,10.0,-2.2,5.3,1.1
O=C(NNc1nc2c(F)cc(F)cc2s1)C1=COCCO1,-3.2,32.8*,-3.9,0.7,-4.6,-0.2
Cc1cc(C)c(O)c(NC(=S)NC(=O)Cc2ccccc2)c1,0.2,4.6,-3.7,-0.1,·,·
Cc1cc(N2CCN(C)CC2)nc2ccc(NC(=O)CCC(=O)NCCc3ccc(Cl)cc3)cc12,·,2.6,-3.9,0.6,·,·
CC1(C)CC(=O)C2=C(C1)Oc1ncn(CCCn3ccnc3)c(=N)c1C2c1ccccc1 (centres undefined),4.7,3.5,7.4,3.5,·,·
SMILES,CTSL1 counter-1,PfM18AAP inh-1,Calb FLC,Rin1 Abl inh,PfM18AAP inh-2,CTSL1 counter-2
O=C(Nc1ccc(F)cc1)Nn1cnnc1,-7.5,58.3*,1.1,2.9,46.3*,-4.5
CN(c1ccc(F)cc1)S(=O)(=O)c1ccc(Cl)c(C(=O)OCC(=O)NC2CC2)c1,·,·,·,-5.1,·,·
CCN(CCCNC(=O)C1CCN(S(=O)(=O)c2c(C)[nH]c(=O)[nH]c2=O)CC1)c1cccc(C)c1,3.9,32.1*,1.2,0.2,-22.8,-2.4
O=C(Cc1ccccc1)NNS(=O)(=O)c1ccccc1[N+](=O)[O-],-2.1,1.7,-2.0,-2.7,·,·
Nc1nc(-c2ccco2)c(-c2ccco2)s1,-5.0,37.7*,-1.5,2.0,-48.9,-3.9
CCOC(=O)c1cnc(SSc2ncc(C(=O)OCC)c(N)n2)nc1N,-5.3,64.3*,1.9,2.3,43.7*,1.8
O=C(NNc1cccc(Cl)n1)Nc1ccc(Cl)cc1,0.1,55.8*,-4.3,2.0,35.8*,-2.4
COc1ccc(CC(=O)NNC(=O)c2ccccn2)cc1,-1.2,8.0,-1.4,0.3,·,·
CCC[n+]1c2ccccc2cc2ccccc21,11.6,47.3*,93.9*,-2.2,16.8,3.2
Cc1ccc(NC(=O)Cn2c(=O)c3cccn3c3ccccc32)c(Cl)c1,0.8,-1.8,0.4,-1.4,·,·
COc1ccc(NC(=O)c2c(NC(=O)CCC(=O)O)sc3c2CCCCC3)cc1,8.7,43.8*,-37.2,3.2,-45.6,-5.5
O=[N+]([O-])c1cc2c(cc1/C=N/NS(=O)(=O)c1ccc(Br)cc1)OCO2,2.1,49.7*,-3.3,-2.9,12.9,-1.6
